ugtP null kill: growth inhibition of S. aureus ugtP deletion strain. growth inhibition, % (concentration not given with the values). S. aureus RN4220 ugtP deletion, OD600 growth, 16 h. hit rate 0.54% among 330,000; in the data active = growth inhibition above about 68%;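 also: plate controls were untreated wells for no effect and antibiotic for full effect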
PrP 5UTR inh: suppresses PrP 5' UTR mRNA reporter expression; AID 488862; inhibition, % (concentration not given with the values); hit rate 0.35% among 340,000; cell-based PrP 5' UTR mRNA reporter, plate reader; in the data active = inhibition above about 52%; also: 0 = median of the neutral control wells
CCHFV vOTU inh: blocks the CCHF virus ovarian tumor domain protease. CCHFV vOTU protease, Pep-AMC fluorescence. inhibition, % at 11.5 µM. hit rate 0.55% among 370,000; in the data active = inhibition above about 30%; also: 0% = vehicle wells with enzyme and 100% = no enzyme wells
Sa RN4220 lethal: kills Staphylococcus aureus RN4220; S. aureus RN4220 growth, OD600, 16 h; inhibition, % (no concentration beside the values); hit rate 0.33% among 330,000; AID 1259311; in the data active = inhibition above about 85%;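 also: plate controls were untreated cells for no effect and reference antibiotic for full effect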
PrPC TRFRET: inhibitors of human cell surface prion protein PrPC | inhibition, % at 13.8 µM | hit rate 0.43% among 370,000 | AID 720596 | P04156 | TR-FRET read-out; in the data active = inhibition above about 24%; also: 0% = median of the test wells and 100% = reference compound wells
PfHsp40 rescue: rescue of PfHsp40-mediated yeast toxicity; hit rate 0.68% among 340,000; S. cerevisiae expressing PfHsp40, growth rescue, ATP luminescence; growth rescue, % at 12.5 µM; in the data active = growth rescue above about 28%, passing the limit was not always enough;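 also: yeast W303a lacking pdr1 and pdr3 grown in galactose medium; growth measured after three days at 30 °C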
* marks the source's active call; other numbers are inactive results; ? = inconclusive; . = no result shown. A selection: hits, their analogues and other compounds. The true share with any hit is near 2.1%.

SMILES	ugtP null kill	PrP 5UTR inh	CCHFV vOTU inh	Sa RN4220 lethal	PrPC TRFRET	PfHsp40 rescue
CCCc1cc(NCc2ccccn2)n2nc(C)c(-c3ccccc3)c2n1	-10	-26	5	-1	6	67*
S=C1NC[C@H](c2ccccc2)N1CCCCC1CCCCC1	.	-21	8	.	5	330*
O=C(NNC1=C(C(=O)C(F)(F)F)CCC1)c1ccc(Cl)cc1	100*	-19	-4	101*	2	3
O=C(NN=CC1CC2CCC1C2)c1ccc2c(c1)OCO2 (stereo unspecified)	4	.	.	4	.	.
O=C(COC(=O)c1cnc(Cl)c(Cl)c1)NCCC1=CCCCC1	8	-1	-4	3	6	30*
CC(=NNC(=O)c1csc(C)c1C)c1ccc(Cl)s1	1	.	.	-3	.	.
O=C(CC(=O)c1c(F)cccc1Cl)c1ccccc1O	10	.	-48	12	-9	112*
CCCCNC(=O)C(NC(=O)c1ccc(C(F)(F)F)cc1)C(=O)c1ccccc1 (stereo unspecified)	.	.	8	.	4	.
COc1cc(O)c(C(C)=O)cc1OC	4	-1	15	0	-2	-2
CC=CC=NNc1nc(C)cc(=O)[nH]1	-2	.	.	9	.	.
COc1ccc(C(=O)Oc2c(C)occc2=O)cc1OC	10	7	2	0	-7	-1
CCOC(=O)[C@]12Cc3ccsc3C1N(Cc1ccccc1)C(=O)c1ccccc12 (stereo partly specified)	9	.	.	7	.	.
N#Cc1c(N2CCCC2)nc(N)c2c(N)nc(N3CCCC3)cc12	-23	-57	72*	8	-13	0
COc1ccc(Cl)cc1C(=O)CSc1nnnn1C1CCCC1	2	-19	10	6	7	32*
CCC(=O)Nc1sc2c(c1C(N)=O)CCN(C(C)=O)C2	10	-22	2	5	-8	0
O=C(O)CN=C1CC(c2ccccc2)CC(=O)/C1=C(\O)CCCN1C(=O)c2ccccc2C1=O (stereo unspecified)	3	.	.	3	.	.
COC(=O)c1ccc2nc(-c3ccc4c(c3)OCO4)cn2c1	1	39	-15	6	2	-1
COc1cc(/C=N\Nc2nc3ccccc3[nH]2)cc(OC)c1OC	.	-11	15	.	-3	0
O=C(NCc1ccc(OC(F)(F)F)cc1)c1cc(-c2ccccc2)nn1CC1CC(c2cccnc2)=NO1 (stereo unspecified)	0	-3	7	-2	4	65*
C=CCN=C1NN=C(c2cc(C)n(CCOC)c2C)CS1	2	46	-7	6	11	0
Cc1onc(-c2ccccc2)c1C(=O)NC(=S)NNC(=O)c1ccco1	8	0	4	28	2	50*
CC(C)(C)OC(=O)NCCCCCNC(=O)c1nc[nH]c1C(=O)NCCCCCNC(=O)OC(C)(C)C	1	0	26	6	6	45*
COc1cccc(C(=O)N2N=C(c3cccc(OC)c3)CC2(O)C(F)(F)F)c1 (stereo unspecified)	-2	-16	-5	32	-3	0
CCn1ncc(C=NNC(=O)c2cc(-c3ccc(C)cc3C)nc3ccccc23)c1C	5	.	.	0	.	.
CC(=NNC(=O)C(=O)NN=C(C)c1cccc(O)c1)c1cccc(O)c1	9	.	.	6	.	.
SMILES	ugtP null kill	PrP 5UTR inh	CCHFV vOTU inh	Sa RN4220 lethal	PrPC TRFRET	PfHsp40 rescue
Cc1nc2cc(C(=O)NCc3ccc4c(c3)OCO4)ccc2n1-c1ccc(Br)cc1	96*	-15	-3	-16	-3	9
O=C(CSc1ccccc1Cl)c1ccco1	87*	-14	7	15	3	-2
COc1ccc(Cl)cc1NC(=O)CC(C)=NNC(=O)C(=O)NCc1ccccc1	-3	.	.	-3	.	.
COCCNC(=O)C(C#N)=Cc1ccc(-c2ccc(OC)cc2[N+](=O)[O-])o1	-14	.	.	-2	.	.
COC1C=CO[C@@]2(C)Oc3c(C)c(O)c4c(O)c(c(C=NN5CCN(C6CCCC6)CC5)c(O)c4c3C2=O)NC(=O)C(C)=CC=CC(C)C(O)C(C)C(O)C(C)C(OC(C)=O)C1C (stereo partly specified)	98*	.	.	99*	.	.
O=[N+]([O-])c1cccc2nc(-c3ccccc3)c(-c3ccccc3)nc12	97*	-10	2	3	-7	1
CC1=C(C(=O)OCc2cc(C)on2)N2C(=O)C(NC(=O)OCc3cc(C)on3)C2SC1 (stereo unspecified)	0	.	.	6	.	.
O=C(NN=Cc1ccc([N+](=O)[O-])o1)c1cn(-c2ccccc2)nc1-c1ccccc1	99*	.	.	100*	.	.
CNC(=S)N1CCN(c2c(F)cc3c(=O)c(C(=O)O)cn(C4CC4)c3c2OC)CC1C (stereo unspecified)	100*	-18	-1	100*	-2	6
C=CCc1cccc(/C=N/NC(=O)c2ccccc2OC)c1O	.	-22	8	.	2	50*
COc1ccc(-c2cc3nc(-c4ccccc4)cc(N4CCC(O)CC4)n3n2)cc1	90*	0	-25	-10	7	1
Cc1ccc(NC(=O)C(OC(=O)c2ccc(C=O)cc2)c2ccccc2)cc1Cl (stereo unspecified)	90*	-18	.	-13	.	1
O=C(CSc1n[nH]c(=O)n1C1CC1)Nc1ccc(Cl)cc1Cl	0	6	3	3	5	0
CC(/C=C/c1ccccc1)=NNc1nc(-c2ccccc2)cs1	-13	.	.	9	.	.
Oc1ccc(CN2CCN(Cc3ccccc3)CC2)c2cccnc12	2	-1	5	6	0	5
CNC(=O)C1CC(=O)N/C(=N/N=C(C)c2cccs2)S1 (stereo unspecified)	-13	.	.	4	.	.
CC(=NNC(=O)CNC(=O)C(c1ccccc1)c1ccccc1)c1ccc(C(C)(C)C)cc1	31	.	.	14	.	.
COc1cc2c(C#N)c(N3CCCC3)nc(N)c2c(N)n1	-6	-13	-5	9	-6	0
C=CC[N+](C)(C)CCCNC(=O)C=NO	3	.	.	3	.	.
O=C1CCCC(=NNC(=O)COc2ccc(Cl)cc2)C1	7	.	.	2	.	.
Cc1cc(C(F)F)nn1CC(=O)NC1C(=O)N2C(C(=O)O)=C(CSc3nnnn3C)CSC12 (stereo unspecified)	100*	-13	14	100*	6	-2
CCn1c(=O)c(C(=O)Nc2nc3ccccc3[nH]2)c(O)c2ccccc21	100*	-4	5	100*	19	?
COc1ccc(NC(=O)C(=O)NCCN2CCN(C(=O)c3cccs3)CC2)cc1	12	-17	4	3	-6	58*
Cc1ccc(NC(=O)c2cc3ccccc3o2)cc1S(=O)(=O)N(C)C	-9	-98	-2	3	0	1
COc1ccc(N2C(=O)NC3CC2(C)Oc2ccc(Cl)cc23)cc1OC (stereo unspecified)	3	-28	3	-3	3	-1
O=C1OC(CN2CCOCC2)CN1N=Cc1ccc([N+](=O)[O-])o1 (stereo unspecified)	100*	-31	24	100*	-37	-1
O=C(Oc1ccc(N(C(=O)c2ccncc2)S(=O)(=O)c2cccs2)cc1)c1ccncc1	-3	-24	-4	2	1	1
